PubChem BioAssay AID1794845 (National Center for Advancing Translational Sciences (NCATS), 2023)
Among all 6,900 compounds or so, fewer than 10 were called active. Calls follow the shape of the dose curve; as a rule, active = well fitted curve in the direction sought with a large enough effect; inconclusive = small, poorly fitted or top-dose-only effect, or another doubt; inactive = no such curve, though single readings can be large or run the other way. The list is a sample of the results.

molecular target: Metallo-beta-lactamase type 2 (Klebsiella pneumoniae) (UniProt C7C422); test: qHTS to identify inhibitors of the New Delhi Metallo-beta-lactamase (NDM): primary screen against the NCATS Gemini Collection; settings: NDM-1 enzyme, meropenem hydrolysis, absorbance 300 nm; series mostly up to 38.4 µM
Text: Assay Submitter (PI): James Inglese Ph.D., Patricia Dranchak Ph.D., Mahesh Aitha Ph.D. Assay Development and Screening Technology Laboratory (ADST) National Center for Advancing Translational Sciences (NCATS), Rockville, MD National Institute of Health (NIH), Bethesda, Maryland The metallo-beta-lactamases (MBL) are a main antibiotic resistance mechanism evolved by bacteria. There is an urgent clinical need for MBL inhibitors to mitigate this growing threat. To support a machine-based learning study, qHTS has been used to experimentally test inhibitors identified by prediction tools.
PROTOCOL TABLE (as described by Inglese et al., 2007) SEQUENCE No. (e.g., 1, 2, 3, etc.); […] (e.g., enzyme, Incubation, Reagent, etc.); VALUE; DESCRIPTION 1; NDM-1; 4 uL of 3 nM enzyme [2 nM final] in 50 mM HEPES (pH 7.0), 1 uM […], 0.01% Tween20; Use BioRaptr to dispense into Aurora black, clear bottom low base 1536-well plates 2; Compounds; 23 nL; Use Pin Tool (Wako) to transfer DMSO control and library compounds in DMSO 3; Incubate; >30 min 4; Reagent; 2 uL of 150 uM meropenem [50 uM final] 5; Incubate; 30 min. 6; Detector; Absorbance at 300 nm (bandwidth = 5 nm, 25 flashes/well) on Tecan Infinity NOTES (numbers refer to sequence above) 1; Column 1 of each plate received assay buffer without enzyme and columns 2-48 received enzyme for a final assay concentration of 2 nM. 2; Control plate contained DMSO in columns 1, 2, 3, and 4. 3; Compound interaction with enzyme. 4; Meropenem substrate was prepared in the same assay buffer as step 1 for a final assay concentration of 50 uM and added to all wells across the assay plates. 5; Substrate interaction with enzyme, plateau phase of kinetics. 6; Default reader settings were applied for absorbance read at 300 nm, bandwidth = 5 nm, 25 flashes/well. References: Inglese J, Shamu CE, Guy RK. 2007. Reporting data from high-throughput screening of small-molecule libraries. Nat Chem Biol. doi:10.1038/nchembio0807-438 Yasgar A, Shinn P, Jadhav A, Auld D, Michael S, Zheng W, Austin CP, Inglese J, Simeonov A. 2008. Compound Management for Quantitative High-Throughput Screening. J Lab Autom 13:79 - 89. doi:10.1016/j.jala.2007.12.004

Metallo-beta-lactamase type 2 (Klebsiella pneumoniae), sequence (C7C422 whole entry, looked up): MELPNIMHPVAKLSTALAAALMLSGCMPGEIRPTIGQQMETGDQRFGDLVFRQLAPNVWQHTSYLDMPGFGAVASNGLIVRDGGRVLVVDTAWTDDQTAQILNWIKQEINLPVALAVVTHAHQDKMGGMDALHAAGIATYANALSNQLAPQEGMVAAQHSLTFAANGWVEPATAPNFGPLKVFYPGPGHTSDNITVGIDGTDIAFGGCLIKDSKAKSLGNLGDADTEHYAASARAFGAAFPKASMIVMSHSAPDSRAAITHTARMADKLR

outcome, inactive:
N#Cc1ccccc1-c1cc2c(ccn2Cc2ccncc2)c(N2CCOCC2)n1
COc1cc(CC2(CCC(=O)N3CCC(Oc4cccc(F)c4)CC3)CCC(=O)N2)ccc1F (stereo not drawn)
CN1CCN([C@H]2[C@@H]3OC[C@@H](O3)[C@@H](NCc3ccc(-c4ccccc4)cc3)[C@@H]2O)CC1
CC(C)(C)c1nc(C(=O)NCc2cccnc2)n2ccccc12
CN1CCN(C(=O)c2cncc(N[C@H]3C[C@@H]4OCC[C@H]34)n2)CC1
COc1ccc(C(=O)N2CCC3(CCC3OC)CC2)cn1 (stereo not drawn)
CCC1(N2CCN(S(=O)(=O)c3cccs3)CC2)CCN(S(C)(=O)=O)C1 (stereo not drawn)
Cn1cc(CN[C@H]2C[C@H]3C(=O)NC[C@@H](CCC(=O)NCc4ccccc4)N3C2)c2ccccc21
CCc1nc(-c2c3n(c(=O)n(CC(=O)OC)c2=O)CCCC3)no1
O=C(c1n[nH]c2ccccc12)N1CC2CC(C1)[C@H]1CCCC(=O)N1C2 (stereo partly drawn)
COCc1nnc2n1CCC(NC(=O)Cn1nc(C(F)(F)F)cc1C)CC2 (stereo not drawn)
Cc1ccc(C(C(=O)O)N2CCC(C(=O)N3CCCC3)CC2)c(C)c1 (stereo not drawn)
O=C(NCCCn1ccnn1)c1cccc(S(=O)(=O)N2CCOCC2)c1
CC(=O)N1CCC(N2CC[C@H](c3nc4ccccc4s3)C2)CC1
N[C@H]1CN(C(=O)c2cccc(-n3cnnc3)c2)C[C@@H]1c1ccccc1
COCC1CN(Cc2c(C)n[nH]c2C)CC12CCNCC2 (stereo not drawn)
COc1ccc(Cn2c3c(c(=O)n2Cc2ccccc2)CCN(C(=O)CCc2cccnc2)C3)cc1
CCn1c(C(=O)OC)c(NC(C)=O)c2cc(NC(C)Cc3ccccc3OC)cnc21 (stereo not drawn)
COc1cccc(CN2CC(Oc3ccccc3C(=O)NC3CC3)C2)c1
CN(Cc1cc(C[C@@H]2C[C@H](NC(=O)C(C)(C)C)C2(C)C)no1)c1ccccc1
Cc1cc2nc3n(c(=O)c2n1CC(=O)NC1CCCCC1)CCCCC3
COCCN1CCCCCC(O)c2cc(C(=O)NCc3ccc(F)cc3)ccc21 (stereo not drawn)
O=C(CCn1ccn2nc3c(c2c1=O)CCCC3)N1CCSCC1
CCN(C1CCOCC1)C1CN(C(=O)c2ccccn2)C1
CN1CC[C@H]2CN(C(=O)c3scc4c3OCCO4)C[C@@]2(C(=O)O)C1
Cc1cc(C(=O)N2CC[C@H](NS(=O)(=O)c3cn(C)cn3)C[C@H]2C(=O)N[C@H](Cc2c[nH]c3ccccc23)C(N)=O)n(C)n1
Cc1cccc(C(=O)N2CCCCCCN(C)C(=O)[C@@H]3CCC[C@@H]32)c1
CCN(CC)C(=O)[C@@H]1C[C@@H](NC(=O)c2ccn(CC)c(=O)c2)CN1C(C)=O
COC[C@@H]1CN(C(=O)Cc2c(C)noc2C)C[C@H]1c1ccccn1
O=C(NC1CCN(c2ccnc3ccnn23)C1)c1cc(F)ccc1Br (stereo not drawn)
COCC(=O)N[C@H]1C[C@@H](CO)N(Cc2scnc2C)C1
COc1ccc2cc(C3CN(C(=O)CNC(=O)C(C)C)CCO3)ccc2c1 (stereo not drawn)
COc1ccc(C(=O)Nc2ccc3c(c2)CN(CCc2ccccc2)C(=O)C(C)O3)cc1OC (stereo not drawn)
COc1ccc(-c2cn(C)c(=O)n3cc(CN4CCNC(=O)C4)nc23)cn1
CCCC(C)N1CC2(CCN(C(=O)c3cnn4c3CCCC4)CC2)OC1=O (stereo not drawn)
CCCN1CC2(CCN(Cc3nc(CCOC)no3)CC2)CC1C(=O)O (stereo not drawn)
O=C(Cc1ccsc1)Nc1ccc2c(N3CCCC3)ncnc2c1
CN(C)Cc1nnc(C2CC(NC(=O)Cc3noc4ccccc34)C2)n1C (stereo not drawn)
O=C1NC2(CCN(Cc3ccccc3C(F)(F)F)C2)COc2ccccc21 (stereo not drawn)
CN(C)C[C@@H]1CN(Cc2ccncc2)C[C@H]1NC(=O)Cc1ccsc1
COCc1ncc(C)n1C1CCCN(C(=O)CCCc2ccccc2)C1 (stereo not drawn)
O=C(CC1CCCC1)N1CCCC(c2nn[nH]n2)C1 (stereo not drawn)
O=C1c2ccccc2CN1C1CCN(Cc2cccc3ccccc23)CC1
COc1ccc(-c2ccccc2NC(=O)C2CCCN(CC=C(C)C)C2)cc1 (stereo not drawn)
O=C1NCCOCCN(S(=O)(=O)c2ccc3c(c2)CCC3)[C@@H]2CCCC[C@H]12
CC(=O)c1cc(C(=O)NCc2c(C)ncc3c2CCNC3)[nH]n1
COc1ccc(C(=O)N2CCC([C@@H]3CNC[C@H]3CO)CC2)cc1
CNC(=O)[C@@H](C1CC1)N1CCC[C@H]1C(=O)NCc1cccnc1
COC(=O)NCC(=O)N1CC[C@@H]2[C@@H](CCC(=O)N2CCc2ccccc2)C1
CCn1c(CN2CCN(c3nc4ccccc4s3)CC2)nnc1C1CC(N)C1 (stereo not drawn)
CCn1cc(S(=O)(=O)NCC2Cn3cccc3C(=O)N2C)cn1 (stereo not drawn)
COc1ccc(CN2CCCC3(Cc4ccccc4CNC3=O)C2)c(OC)n1 (stereo not drawn)
Cc1cc(C)n(CCc2c(-c3ccccc3)ncn2C(C)CCCC(C)(C)O)n1 (stereo not drawn)
CCc1nc(-c2c3n(c(=O)n(CC(=O)NC4CCCC4)c2=O)CCCCC3)no1
CC(C)Cc1cc(CN2CCC(CO)(CN3CCCC3)CC2)[nH]n1
OC1(CN2CCC(c3nc(-c4ccccc4)no3)CC2)CNCCOC1 (stereo not drawn)
CCN1CC2(CCN(Cc3nc(COC)no3)CC2)CC(c2ccccc2)C1=O (stereo not drawn)
Cc1noc(C)c1CCCNC(=O)c1ccc(NC[C@H]2C[C@H]3C=C[C@H]2C32CC2)nc1
CN(C)c1cccc(C(=O)NC2CCN(c3cc(-c4cccs4)[nH]n3)C2)c1 (stereo not drawn)
COc1ccccc1-c1ccc(CN2CCCC(c3nc4ccc(C)cc4c(=O)[nH]3)C2)cc1 (stereo not drawn)
C[S+](=O)([O-])N1CCC(Cn2ccc3c(N4CCOCC4)nc(-c4cccc5[nH]ncc45)cc32)CC1
O=C(c1ccccn1)N1CCCC2(CNc3ccccc3[S+](=O)([O-])N2)C1 (stereo not drawn)
CN1CCCC(CN(C)C(=O)c2cc(-c3cnn(CCO)c3)nc3ccccc23)C1 (stereo not drawn)
Cc1cnc(C2CC2)n1C1CCCN(C(=O)c2ccoc2)C1 (stereo not drawn)
COc1ccc(C(=O)N2CCC3(CC2)OCC(C(=O)NC2CC2)N3C(=O)c2cccc(C)c2)cc1 (stereo not drawn)
Cc1ccsc1CN1CCc2nc(N3CCOCC3)[nH]c(=O)c2CC1
O=C1NC2(CCCN(Cc3cncs3)C2)COc2ccccc21 (stereo not drawn)
CCS(=O)(=O)Nc1ccc(C)n(CC(=O)NC2CCCCC2)c1=O
